# About 83,000 compounds went through this panel and 20% of them were active in at least one assay; those are over-represented in the sample as a whole.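 Results are percent growth after 48 hours of single-concentration exposure. 100 means growth as in untreated cells, lower positive values show inhibition; negative values down to -100 show cell death.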 Unmarked numbers belong to inactive results. Activity calls are given as the source filed them. Rule for the calls: active = growth percent below 10; inactive = the rest.
# Tested on: SK-MEL-2 melanoma
# Assay: NCI-60 one-dose screen, 48 h (100 = growth as untreated, 0 = no growth, -100 = all killed)
# Details: 10 µM unless noted
row,Compound,growth
1,CCCCN1C=CCN(CCCC)C1,24.4%
2,Cc1nn(-c2ccccc2)c(Cl)c1/C=N\N=c1/sc2ccccc2n1C,114%
3,COc1cc(CC(=O)n2ncc3ccc(N)cc32)cc(OC)c1OC,98%
4,Cn1cc(-c2nc(-c3c[nH]c4c(Cl)nccc34)cs2)c2cc(Br)ccc21,87.6%
5,CCNc1nc2ccc(Nc3ccnc4cc(Cl)ccc34)cc2[nH]1,103%
6,Cc1ncc(C(=O)Nc2ccc(CN3CCN(C)CC3)c(C(F)(F)F)c2)cc1C#Cc1cnc(N)cc1C#N,-63.8% (active)
7,COc1cc(/C=C\c2cc(/C=C\c3ccc(O)c(OC)c3)n(C(=O)COc3ccccc3)n2)ccc1O,-18.7% (active)
8,C[C@H](c1nc2ccc(N)cc2[nH]1)[C@H]1CC[C@H]2[C@@H]3CCC4=CC(=O)CC[C@]4(C)[C@H]3CC[C@]12C,106%
9,CC(c1ccccc1)C(C(=O)c1ccccc1)c1ccccc1 (stereo not given),85.1%
10,N#CC1=C(N)Oc2c(ccc3ccccc23)C1c1ccccc1Cl (stereo not given),55.9%
11,N#CC(C(=O)/C(=N/NC(=O)c1ccccc1O)C(C#N)c1ccccc1)c1ccccc1 (stereo not given),68.6%
12,C[C@@H](Nc1ncnc2ccc(-c3cnc(N)nc3)cc12)c1ccc(F)cc1,101%
13,Cc1cccc(C)c1N=c1oc2ccc(Cl)cc2nc1-c1ccccc1O,85.7%
14,COc1cc(C2C3=C(COC3=O)N(CCO)c3cc4c(cc32)CCC4)cc(OC)c1OC (stereo not given),6.85% (active)
15,COc1cc2cc(Oc3cccc(NC(=O)Nc4cc(C(F)(F)F)cc(C(F)(F)F)c4)c3)c(C)nc2cc1OC,-30.4% (active)

# From PubChem BioAssay (NCI)
